Laboratory results from PubChem BioAssay (NCI).
About 83,000 compounds went through this panel and 20% of them were active in at least one assay; those are over-represented in the sample as a whole.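 Treatment: one concentration, 48 hours, 96-well format. Scoring: percent growth, with anything below 10 considered active.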 Values without a mark were called inactive. The source made the active and inactive calls.

How the values were obtained:
Assay in all cases: NCI-60 one-dose screen, 48 h (100 = growth as untreated, 0 = no growth, -100 = all killed)
Details in all cases: 10 µM unless noted
[1] = test system: SR leukemia
[2] = test system: RPMI-8226 leukemia
[3] = test system: OVCAR-8 ovarian
[4] = test system: OVCAR-5 ovarian
[5] = test system: OVCAR-4 ovarian
[6] = test system: IGROV1 ovarian
[7] = test system: OVCAR-3 ovarian
[8] = test system: HS 578T breast
[9] = test system: NCI/ADR-RES ovarian
[10] = test system: SK-OV-3 ovarian

Row | Compound | growth [1] | growth [2] | growth [3] | growth [4] [%] | growth [5] [%] | growth [6] | growth [7] | growth [8] | growth [9] | growth [10] [%]
1 | CC1=C[C@@H]2c3c(c(O)c(O)c4oc5cc(O)cc(O)c5c(=O)c34)[C@@H](c3cc(O)c(O)c4oc5cc(O)cc(O)c5c(=O)c34)[C@@H]2C(C)(C)C1 | 4.52% (active) | -4.75% (active) | 7.34% (active) | 19.6 | 22.3 | 12.9% | -10.4% (active) | 8.08% (active) | 68.8% | 
2 | COC(=O)c1cc(Nc2ccc(O)c3c2C(=O)c2c([N+](=O)[O-])ccc(O)c2C3=O)cc(C(=O)OC)c1 | 2.02% (active) | 17.9% | 65.1% | 50.4 | 80.5 | 85.9% | 54.7% |  | 71.2% | 
3 | c1ccc(Nc2ccccn2)cc1 | 80.2% | 89.1% | 107% | 106 |  | 101% | 116% | 106% | 109% | 105
4 | Cc1c([C@H](C(Cl)Cl)[C@H](O)[C@H]2C[C@H](C)C(=O)O2)ccc2c1C(=O)[C@H]1[C@H]2C[C@@H](Br)[C@@]23O[C@@H](CO[C@H]2O)CC13C (some centres not stated) | 11.9% | 26.7% | 5.88% (active) | 55.6 | 38.6 | 36.5% | -56.5% (active) | -23.2% (active) | 30.8% | 
5 | COc1ccc(CN2C(=O)/C(=C\C(=O)c3ccc(OCCN4CCCCC4)cc3)c3ccccc32)cc1 | -22.2% (active) | -11.6% (active) | 80.8% | 76.3 | 45.4 | 68.7% | 44.3% | 81.3% | 83.3% | 
6 | C=C(C)C(C(=O)OCC)(C(=O)OCC)C(C)C | 120% | 99.4% | 108% | 94.7 | 98.5 | 117% | 116% |  | 116% | 
7 | O=C1C(Cl)=C(Nc2ccc(Nc3ccccc3)c(NC3=C(Cl)C(=O)c4ccccc4C3=O)c2)C(=O)c2ccccc21 | 44.6% | 27.4% | 71.5% | 141 | 54.8 | 68.6% |  |  | 86.4% | 
8 | CC1C(=O)CCCC1=O | 97.6% | 101% | 107% | 104 |  | 102% | 118% |  |  | 108
9 | COc1ccc2sc(-n3nc4nc5n(c(=O)c4c3N)-c3ccccc3Sc3ccccc3-5)nc2c1 | 65.2% | 45.5% | 81.7% | 126 | 66.4 | 67.9% | 76.6% | 90.6% | 74% | 
10 | COc1cc(N)c2nccc(C)c2c1OC | 55.5% | 144% | 96.4% | 107 | 94.4 | 385% | 111% | 104% | 131% | 
11 | CCCCCCCCc1ccc(CCC(N)(CO)CO)cc1 | -32.8% (active) | -23.2% (active) | -68.6% (active) | 56.8 |  | -37.9% (active) | -47.9% (active) |  | 9.65% (active) | 83.6
12 | N#CCCCCCCCCCCC#N | 118% | 94.9% | 100% | 99.6 |  | 124% | 125% |  | 98.3% | 109
13 | O=C1c2cc([N+](=O)[O-])ccc2-c2cc(Cl)c(NC(=O)C(F)(F)F)cc21 | 98.6% | 102% | 121% | 104 |  | 110% | 133% |  | 105% | 111
14 | Oc1ccc(CN(Cc2ccc(C(F)(F)F)cc2)Cc2ccc(O)c3ncccc23)c2cccnc12 | 3.48% (active) | 11.7% | 11% | 44.5 |  | 20% | 37.5% |  | 6.89% (active) | 17.8
15 | COC1NC(Cl)=C(C#N)C(C#N)(C#N)C1(C)C (configuration not stated) | 98.7% | 127% | 107% | 31.6 | 111 | -21.4% (active) | 123% | 104% | 120% | 
16 | Cc1ccc([C@@H]2C[C@H](O)Cc3ccccc3N2)s1 | 96.4% | 102% | 99.1% | 97.7 |  | 100% | 111% |  | 104% | 98.6
17 | COc1ccc2c(c1)/C(=C1/S/C(=N/c3nnc(C)s3)NC1=O)C(=O)N2Cc1ccc(Br)cc1 | 55% | 26.6% | 38% | 74.5 | 40.1 | 40.9% | 28.7% | 47.8% | 32.2% | 
